According to PubChem BioAssay (Tox21):
Results filed as inconclusive are left out. Calls of active or inactive are those of the source. Unless noted, calls come from the whole dose curve.

Key:
[1] = Nuclear factor erythroid 2-related factor 2/antioxidant responsive element (Nrf2/ARE) small molecule agonists: qHTS cell viability counter screen in human keratinocytes (AID 1919968; active = well fitted curve in the direction sought with a large enough effect in the repeat runs; an effect the other way counts as inactive or inconclusive; note: nearly all actives have a fitted effect of over 55% in size)
How it was run: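 KeratinoSens cells (HaCaT keratinocytes stably carrying an ARE-luciferase reporter) were seeded at 1,500 cells/well and rested 5 h at 37 C/5% CO2. They were then exposed to compounds in DMSO for 23 h. Viability was read by CellTiter-Fluor fluorescence after 1 h.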

[2] = Nuclear factor erythroid 2-related factor 2/antioxidant responsive element (Nrf2/ARE) small molecule agonists: luciferase reporter gene qHTS assay in human keratinocytes (AID 1919969); note: nearly all actives have a fitted effect of over 35% in size
[3] = target: Gonadotropin-releasing hormone receptor (Homo sapiens) (UniProt P30968); assay: Human gonadotropin-releasing hormone receptor (GnRHR) small molecule agonists, calcium flux assay in GnRHR-HEK293 cells (AID 1920063); note: nearly all actives have a fitted effect of over 35% in size
How it was run: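 HEK293 cells stably expressing human GnRHR were plated 18 h at 37 °C, loaded with calcium dye 1 h at 37 °C, then given compound in agonist mode; fluorescence (Ex/Em 480/540) read kinetically for 3 min at 1 s intervals.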

[4] = target: KiSS-1 receptor (Homo sapiens) (UniProt Q969F8); assay: Human kisspeptin (KISS1R) small molecule agonists, calcium flux assay in KISS1R-HEK293 cells (AID 1920064; active = well fitted curve in the direction sought with a large enough effect in the repeat runs; an effect the other way counts as inactive or inconclusive)
How it was run: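 HEK293 cells stably expressing human KISS1R were plated 18 h at 37 °C, loaded with calcium dye for 1 h at 37 °C, then given compound by pin tool. Fluorescence (Ex/Em 480/540) was read kinetically for 3 min.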

[5] = G protein-coupled receptor (GPCR) small molecule agonists, calcium flux assay: HEK293 wild type cell line counter screen (AID 1920065)
How it was run: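 Cells were plated and cultured 18 h at 37 C/5% CO2, then loaded with calcium dye for 1 h at 37 C. Compounds in DMSO were pin-transferred in agonist mode, and fluorescence (Ex/Em 480/540) was read kinetically for 3 min at 1 s intervals.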

[6] = p53 small molecule agonists, cell-based qHTS assay with human liver microsomes (AID 1963577)
How it was run: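 p53RE-bla cells, 4,000/well, compound added after 5 h, with human liver microsomes 0.5 mg/mL and NADPH 0.5 mg/mL final; 16 h at 37 C, then LiveBLAzer 2 h RT, fluorescence.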

[7] = p53 small molecule agonists, cell-based qHTS assay with rat liver microsomes (AID 1963578)
How it was run: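 p53RE-bla cells, 4,000/well, pre-incubated 5 h, then given compounds plus rat liver microsomes (0.5 mg/mL final) and NADPH (0.5 mg/mL final). Incubation 16 h at 37 C; beta-lactamase reporter read by LiveBLAzer fluorescence after 2 h at room temperature.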

[8] = p53 small molecule agonists, cell-based qHTS assay with human liver microsomes: qHTS cell viability counter screen (AID 1963579); note: nearly all actives have a fitted effect of over 45% in size
How it was run: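 p53RE-bla cells, 4,000/well, dosed 5 hours after plating, with human liver microsomes (0.5 mg/mL final) plus NADPH (0.5 mg/mL final), 16 hours at 37 C. Viability read as CellTiter-Glo luminescence after 30 min at room temperature.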

[9] = p53 small molecule agonists, cell-based qHTS assay with rat liver microsomes: qHTS cell viability counter screen (AID 1963580); note: nearly all actives have a fitted effect of over 45% in size
How it was run: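 Viability is assessed in parallel with the p53 reporter read: HCT-116 p53RE-bla cells receive compounds plus rat microsomes and NADPH (0.5 mg/mL final apiece), incubate 16 h at 37 C, and then CellTiter-Glo luminescence is recorded.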

[10] = p53 small molecule agonists, cell-based qHTS assay: qHTS cell viability counter screen (AID 1963581); note: nearly all actives have a fitted effect of over 45% in size
How it was run: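 p53RE-bla HCT-116 cells were exposed to compounds for 16 h at 37 C; after the beta-lactamase FRET read in the same wells, CellTiter-Glo was added and luminescence (intracellular ATP) read after 30 min at room temperature.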

[11] = p53 small molecule agonists, cell-based qHTS assay (AID 1963582; active = well fitted activation curve with a large enough effect in the signal ratio in the repeat runs, not every such curve was filed as active; the % refers to the signal ratio)
How it was run: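 p53RE-bla beta-lactamase reporter cells rested 5 h at 37 C/5% CO2, then received compounds in DMSO by pin transfer and were incubated 16 h at 37 C. LiveBLAzer B/G FRET substrate was loaded for 2 h at room temperature before fluorescence reading.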

[12] = target: 5-hydroxytryptamine receptor 2A (Homo sapiens) (UniProt P28223); assay: 5-hydroxytryptamine receptor 2A (HTR2A) small molecule agonists, cell-based qHTS assay (AID 1963587); note: nearly all actives have a fitted effect of over 30% in size
How it was run: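 CHO cells stably expressing human HTR2A, plated 18 h, loaded with calcium dye 1 h at 37 C. Agonist mode: compounds added and intracellular calcium fluorescence recorded kinetically for 2 min at 1 sec intervals.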

[13] = target: Muscarinic acetylcholine receptor M1 (Homo sapiens) (UniProt P11229); assay: Cholinergic receptor muscarinic 1 (CHRM1) small molecule antagonists, cell-based qHTS assay (AID 1963588); note: nearly all actives have a fitted effect of over 40% in size
How it was run: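 CHRM1-CHO calcium-flux assay, antagonist mode. Cells were seeded 18 h, dye-loaded 1 h at 37 C and given compound for 5 min at RT, then acetylcholine was added at 50nM. FDSS fluorescence was read 3 min; 15 concentrations, three runs.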

[14] = target: Muscarinic acetylcholine receptor M1 (Homo sapiens) (UniProt P11229); assay: Cholinergic receptor muscarinic 1 (CHRM1) small molecule agonists, cell-based qHTS assay (AID 1963589); note: nearly all actives have a fitted effect of over 35% in size
How it was run: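 CHO cells stably expressing human CHRM1, seeded 18 h at 37 C/5% CO2, dye-loaded 1 h at 37 C, then given compound in agonist mode; intracellular calcium fluorescence read kinetically at 1 s intervals. Fifteen concentrations, three independent runs.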

[15] = cAMP Responsive Elements (CRE) small molecule agonists, cell-based qHTS assay (AID 1963590)
How it was run: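 CRE-bla HEK 293T cells in DMEM with 10% dialyzed FBS, NEAA, pyruvate and 25 mM HEPES were plated 18 h at 37 C/5% CO2, then exposed to compounds in DMSO for 3 h before LiveBLAzer B/G FRET substrate addition.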

[16] = cAMP Responsive Elements (CRE) small molecule antagonists, cell-based qHTS assay (AID 1963591; active = well fitted inhibition curve with a large enough effect in the signal ratio in the repeat runs, not every such curve was filed as active; the % refers to the signal ratio)
How it was run: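 CRE-bla HEK293T cells were plated 18 h at 37 °C/5% CO2, pinned with compound in DMSO, then stimulated with NKH477 at 0.25 uM final for 3 h. LiveBLAzer B/G FRET substrate was added and plates incubated 2 h at room temperature.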

[17] = target: D(2) dopamine receptor (Homo sapiens) (UniProt P14416); assay: Dopamine D2 receptor (DRD2) small molecule agonists, cell-based qHTS assay (AID 1963594); note: nearly all actives have a fitted effect of over 35% in size
How it was run: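 HEK293 cells stably expressing human DRD2, pre-treated with PDE inhibitor Ro20-1724 (0.1 mM final) and compound 10 min at room temperature, then stimulated with NKH477 (200nM […]) for 30 min. cAMP read by HTRF (665/620 nm).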

[18] = target: D(2) dopamine receptor (Homo sapiens) (UniProt P14416); assay: Dopamine D2 receptor (DRD2) small molecule antagonists, cell-based qHTS assay (AID 1963595; active = well fitted inhibition curve with a large enough effect in the signal ratio in the repeat runs, with a control signal flat; the % refers to the signal ratio)
How it was run: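 In this cell-based antagonist screen, compounds act for 10 min at room temperature before a 30 min challenge with 12 nM quinpirole and 200 nM NKH477. cAMP is quantified by HTRF competition in DRD2-HEK293 cells containing 0.1 mM Ro20-1724.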

[19] = target: Beta-2 adrenergic receptor (Homo sapiens) (UniProt P07550); assay: Adrenergic beta2 receptor (ADRB2) small molecule agonists, cell-based qHTS assay (AID 1963593);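 note: CHO cells stably overexpressing human ADRB2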
How it was run: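 CHO cells stably over-expressing ADRB2 were plated overnight at 37C, then dosed with compounds plus a stimulation mix containing 100uM IBMX and 25uM Ro-20-1724 for 0.5hr at room temperature. cAMP was measured by HTRF competition, 1hr.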

[20] = target: Beta-2 adrenergic receptor (Homo sapiens) (UniProt P07550); assay: Adrenergic beta2 receptor (ADRB2) small molecule antagonists, cell-based qHTS assay (AID 1963592); note: series mostly up to about 92 µM; nearly all actives have a fitted effect of over 50% in size
How it was run: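 Cells (CHO, stable ADRB2 overexpression) incubated 18-20hr at 37C; compounds added from DMSO; agonist mix (1nM isoproterenol, 100uM IBMX, 25uM Ro-20-1724) added; 0.5hr RT; d2-cAMP and anti-cAMP-cryptate added; 1hr RT; 665/615 nm read.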

Measured: Potency

D(2) dopamine receptor (Homo sapiens), sequence (P14416 whole entry, looked up): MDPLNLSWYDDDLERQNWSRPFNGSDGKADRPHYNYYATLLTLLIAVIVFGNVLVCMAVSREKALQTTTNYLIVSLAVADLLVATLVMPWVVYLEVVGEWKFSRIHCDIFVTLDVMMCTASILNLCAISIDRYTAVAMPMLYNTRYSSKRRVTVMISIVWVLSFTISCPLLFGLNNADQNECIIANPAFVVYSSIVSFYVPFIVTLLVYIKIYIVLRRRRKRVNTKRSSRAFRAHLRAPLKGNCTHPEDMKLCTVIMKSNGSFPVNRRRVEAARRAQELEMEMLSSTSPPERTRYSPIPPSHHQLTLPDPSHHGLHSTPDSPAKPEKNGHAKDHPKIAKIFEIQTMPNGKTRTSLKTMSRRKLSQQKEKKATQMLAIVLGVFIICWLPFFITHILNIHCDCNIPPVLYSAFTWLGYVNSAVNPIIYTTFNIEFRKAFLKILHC
Beta-2 adrenergic receptor (Homo sapiens), sequence (P07550 whole entry, looked up): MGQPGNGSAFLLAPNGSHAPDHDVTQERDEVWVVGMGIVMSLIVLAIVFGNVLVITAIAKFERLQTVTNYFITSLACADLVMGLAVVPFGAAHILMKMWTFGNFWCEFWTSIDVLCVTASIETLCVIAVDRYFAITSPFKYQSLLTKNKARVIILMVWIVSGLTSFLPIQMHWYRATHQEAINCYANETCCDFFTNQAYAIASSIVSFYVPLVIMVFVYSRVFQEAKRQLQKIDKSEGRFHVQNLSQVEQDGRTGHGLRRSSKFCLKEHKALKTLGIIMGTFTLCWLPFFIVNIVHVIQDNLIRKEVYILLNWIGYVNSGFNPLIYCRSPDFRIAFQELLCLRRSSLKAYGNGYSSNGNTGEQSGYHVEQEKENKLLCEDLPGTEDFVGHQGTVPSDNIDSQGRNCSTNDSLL
KiSS-1 receptor (Homo sapiens), sequence (Q969F8 whole entry, looked up): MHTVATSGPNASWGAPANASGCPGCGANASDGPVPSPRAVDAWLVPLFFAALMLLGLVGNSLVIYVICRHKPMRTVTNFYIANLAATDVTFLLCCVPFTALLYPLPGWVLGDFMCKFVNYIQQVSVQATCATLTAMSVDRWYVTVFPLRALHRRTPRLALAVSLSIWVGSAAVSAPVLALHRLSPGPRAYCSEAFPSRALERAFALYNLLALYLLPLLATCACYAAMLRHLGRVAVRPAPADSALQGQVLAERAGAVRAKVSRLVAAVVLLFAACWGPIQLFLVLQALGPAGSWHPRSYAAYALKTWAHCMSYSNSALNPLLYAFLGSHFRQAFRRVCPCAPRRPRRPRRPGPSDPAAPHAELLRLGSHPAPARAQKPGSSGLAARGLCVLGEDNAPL
5-hydroxytryptamine receptor 2A (Homo sapiens), sequence (P28223 whole entry, looked up): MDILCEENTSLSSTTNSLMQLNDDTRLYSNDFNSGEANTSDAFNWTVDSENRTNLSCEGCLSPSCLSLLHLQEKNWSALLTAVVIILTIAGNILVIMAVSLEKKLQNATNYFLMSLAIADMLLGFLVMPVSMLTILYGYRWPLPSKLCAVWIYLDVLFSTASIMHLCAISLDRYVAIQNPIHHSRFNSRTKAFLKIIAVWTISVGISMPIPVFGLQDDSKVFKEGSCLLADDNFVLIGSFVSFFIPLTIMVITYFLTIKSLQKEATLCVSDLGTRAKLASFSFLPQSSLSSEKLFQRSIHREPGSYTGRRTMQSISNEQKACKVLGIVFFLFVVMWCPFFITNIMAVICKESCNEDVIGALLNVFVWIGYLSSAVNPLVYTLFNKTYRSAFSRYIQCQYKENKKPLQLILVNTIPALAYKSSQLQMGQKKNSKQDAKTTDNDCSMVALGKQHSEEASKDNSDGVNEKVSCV
Gonadotropin-releasing hormone receptor (Homo sapiens), sequence (P30968 whole entry, looked up): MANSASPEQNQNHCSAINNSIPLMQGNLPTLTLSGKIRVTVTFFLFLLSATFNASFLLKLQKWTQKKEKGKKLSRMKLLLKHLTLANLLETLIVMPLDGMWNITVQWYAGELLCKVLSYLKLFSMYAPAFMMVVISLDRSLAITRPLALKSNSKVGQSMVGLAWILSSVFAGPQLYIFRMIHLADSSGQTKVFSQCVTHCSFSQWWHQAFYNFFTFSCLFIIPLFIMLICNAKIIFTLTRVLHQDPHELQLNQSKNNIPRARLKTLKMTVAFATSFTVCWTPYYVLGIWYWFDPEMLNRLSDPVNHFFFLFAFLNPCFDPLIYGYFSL
Muscarinic acetylcholine receptor M1 (Homo sapiens), sequence (P11229 whole entry, looked up): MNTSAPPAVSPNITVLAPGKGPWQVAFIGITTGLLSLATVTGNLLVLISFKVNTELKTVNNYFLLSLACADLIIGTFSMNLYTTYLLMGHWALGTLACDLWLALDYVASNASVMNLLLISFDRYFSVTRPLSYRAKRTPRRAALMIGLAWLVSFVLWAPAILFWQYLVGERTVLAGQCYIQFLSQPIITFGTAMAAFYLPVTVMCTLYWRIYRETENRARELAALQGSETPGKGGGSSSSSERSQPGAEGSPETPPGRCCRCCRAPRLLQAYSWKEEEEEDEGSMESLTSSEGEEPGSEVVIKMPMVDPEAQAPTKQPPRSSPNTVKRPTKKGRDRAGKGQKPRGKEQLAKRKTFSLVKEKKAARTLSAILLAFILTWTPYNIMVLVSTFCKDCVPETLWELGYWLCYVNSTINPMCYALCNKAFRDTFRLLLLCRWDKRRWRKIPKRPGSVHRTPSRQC

CCCCCCCC(C)=O
inactive: [1] | [2] | [3] | [4] | [5] | [6] | [7] | [8] | [9] | [10] | [11] | [12] | [13] | [14] | [15] | [16] | [17] | [18]

CCCCC/C=C/CC1CC(=O)OC1=O (configuration not stated)
inactive: [1] | [2] | [3] | [4] | [5] | [6] | [7] | [8] | [9] | [10] | [11] | [12] | [13] | [14] | [15] | [16] | [18]

O=C(OCCN1CCOCC1)c1cccnc1Nc1cccc(C(F)(F)F)c1
inactive: [1] | [2] | [3] | [4] | [5] | [6] | [7] | [8] | [9] | [10] | [11] | [12] | [13] | [14] | [15] | [19] | [17] | [18]

C1COC(NC(C2CC2)C2CC2)=N1
inactive: [1] | [2] | [3] | [4] | [5] | [6] | [7] | [8] | [9] | [10] | [11] | [12] | [13] | [14] | [15] | [20] | [19] | [17] | [18]

COc1ccc(-c2cc(C(F)F)nn2-c2ccc(S(N)(=O)=O)cc2)cc1F
inactive: [1] | [2] | [3] | [4] | [5] | [6] | [7] | [8] | [9] | [10] | [11] | [12] | [13] | [14] | [17] | [18]

CCOC(=O)CC(=O)c1cc(F)c(Cl)nc1Cl
inactive: [1] | [2] | [3] | [4] | [5] | [6] | [7] | [8] | [9] | [10] | [11] | [12] | [13] | [15] | [16] | [20] | [19] | [17] | [18]

Cc1cn([C@@H]2O[C@H](CO)[C@@H](O)[C@@H]2F)c(=O)[nH]c1=O
inactive: [1] | [2] | [3] | [4] | [5] | [6] | [7] | [8] | [9] | [10] | [11] | [12] | [13] | [14] | [15] | [16] | [20] | [17] | [18]

O=C(O)c1ccc[n+]([O-])c1
inactive: [1] | [2] | [3] | [4] | [5] | [6] | [7] | [8] | [9] | [10] | [11] | [12] | [13] | [14] | [15] | [16] | [20] | [17] | [18]

O=C(O)c1ccc(Cl)cc1Cl
inactive: [1] | [2] | [3] | [4] | [5] | [6] | [7] | [8] | [9] | [10] | [11] | [12] | [13] | [14] | [15] | [20] | [17] | [18]

CC1=CP(=O)(c2ccccc2)CC1 (configuration not stated)
inactive: [1] | [2] | [3] | [4] | [5] | [6] | [7] | [8] | [9] | [10] | [11] | [12] | [13] | [14] | [15] | [16] | [19] | [17] | [18]

CC(=O)N[C@@H](CCC(N)=O)C(=O)O
inactive: [1] | [2] | [3] | [4] | [5] | [6] | [7] | [8] | [9] | [10] | [11] | [12] | [13] | [14] | [15] | [16] | [20] | [18]

CCC=O
inactive: [1] | [2] | [3] | [4] | [5] | [6] | [7] | [8] | [9] | [10] | [11] | [12] | [13] | [14] | [15] | [16] | [20] | [17] | [18]

CCOC(=O)/C=C/C(=O)OCC
inactive: [1] | [2] | [3] | [4] | [5] | [6] | [7] | [8] | [9] | [10] | [11] | [12] | [13] | [14] | [15] | [16] | [20] | [17] | [18]

C=C(C)C(=O)OCC(O)CO (configuration not stated)
inactive: [1] | [2] | [3] | [4] | [5] | [6] | [7] | [8] | [9] | [10] | [11] | [12] | [13] | [14] | [15] | [20] | [19] | [17] | [18]
